# Experimental data taken from PubChem BioAssay (NCATS).
# Values without a mark were called inactive. Records with an inconclusive call do not appear. The source made the active and inactive calls. Unless noted, calls come from the whole dose curve; as a rule, active = well fitted curve in the direction sought with a large enough effect; inconclusive = small, poorly fitted or top-dose-only effect, or another doubt; inactive = no such curve, though single readings can be large; an effect the other way counts as inactive or inconclusive.
# How the values were obtained:
# [1] = target: Cytochrome P450 3A4 (Homo sapiens) (UniProt P08684); test: qHTS Assay for Inhibitors and Substrates of Cytochrome P450 3A4 (AID 884); note: potency is the fitted concentration of half-maximal effect; nearly all actives have a fitted effect of over 50% in size
# Procedure, shortened: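 Luminescent readout of luciferin produced by CYP3A4 (20 nM) dealkylation of Luciferin-PPXE, 25 uM (its KM). NADPH-driven reaction ran 60 min at RT after 10 min compound preincubation; data scaled to 57 uM ketoconazole as 100% inhibition.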
# [2] = target: Cytochrome P450 3A4 (Homo sapiens) (UniProt P08684); test: qHTS Assay for Activators of Cytochrome P450 3A4 (AID 885); note: nearly all actives have a fitted effect of over 65% in size
# Procedure, shortened: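 Luminescent readout of luciferin formed from 25 uM Luciferin-PPXE (KM level) by 20 nM CYP3A4 in 200 mM KPO4, with 60 min NADPH-driven reaction at room temperature after 10 min compound exposure. Ketoconazole (57 uM) defined 100% inhibition.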
# [3] = target: Bile acid receptor (Homo sapiens) (UniProt Q96RI1); test: qHTS assay for small molecule agonists of farnesoid X receptor signaling (AID 588527; calls by dose curve;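 note: series mostly up to about 77 µM; 0% = vehicle basal and 100% = reference agonist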); settings: HEK293T FXR-UAS-bla, beta-lactamase ratio, 16 h; activation: active compounds read high
# Procedure, shortened: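 Agonist-mode beta-lactamase reporter in GeneBLAzer FXR-UAS-bla HEK293T cells, titration up to 92 uM, 16 h exposure at 37 C, CCF4 fluorescence. Response scaled to DMSO (0%) and 100 uM chenodeoxycholic acid (100%), then Hill-fitted for EC50 and efficacy.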
# [4] = target: Peroxisome proliferator-activated receptor delta (Homo sapiens) (UniProt Q03181); test: qHTS assay for small molecule agonists of peroxisome proliferator-activated receptor delta signaling (AID 588534; calls by dose curve;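 note: 0% = DMSO basal wells and 100% = positive control agonist at 10 µM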)
# Procedure, shortened: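 Titration series tested in agonist mode on beta-lactamase reporter cells; 18 hrs at 37 C after a 5 hr pre-incubation. Readout: CCF4 fluorescence, 2 hrs RT. Hill equation gives EC50 and maximal response.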
# [5] = target: Voltage-gated inwardly rectifying potassium channel KCNH2 (Homo sapiens) (UniProt Q12809); test: qHTS Assay for Small Molecule Inhibitors of the Human hERG Channel Activity (AID 588834);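 note: top concentration of the series differs between compounds; % is set by controls: 0 for no effect and ±100 for the full control effect; lower thallium flux fluorescence means stronger hERG block; nearly all actives have a fitted effect of over 50% in size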
# Procedure, shortened: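 Thallium serves as surrogate for K+ influx through BacMam-delivered hERG in U2OS cells. Compounds are added for about 10 minutes after dye loading; stimulation buffer then starts flux, monitored kinetically on FDSS.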
# [6] = MultiTox-Fluor Cytotoxicity Assay - LYMP1-001 - Dead Cells (AID 946); note: potency is the fitted concentration of half-maximal effect
# Procedure, shortened: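 Cytotoxicity as increased dead-cell protease fluorescence (bis-AAF-R110, 485/520 nm), read 60 min after MultiTox-Fluor reagent. Human lymphoblastoid line exposed 16 h; Hill-fitted AC50, with DMSO as 0% and 15 uM tetraoctylammonium bromide as 100%.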
# [7] = MultiTox-Fluor Cytotoxicity Assay - LYMP1-001 - Live Cells (AID 947); note: potency is the fitted concentration of half-maximal effect
# [8] = MultiTox-Fluor Cytotoxicity Assay - LYMP1-002 - Dead Cells (AID 960); note: potency is the fitted concentration of half-maximal effect; nearly all actives have a fitted effect of over 60% in size
# Procedure, shortened: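 Readout: fluorescence at 485/520 from cell-impermeant bis-AAF-R110 cleaved by proteases leaking from damaged cells. LYMP1-002 lymphoblastoid line, 16 hr compound treatment at 37 C, concentration-response in qHTS format; Hill-equation AC50 values.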
# [9] = MultiTox-Fluor Cytotoxicity Assay - LYMP1-003 - Dead Cells (AID 961); note: potency is the fitted concentration of half-maximal effect; nearly all actives have a fitted effect of over 70% in size
# Procedure, shortened: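 Dead-cell protease release, detected as bis-AAF-R110 fluorescence at 485/520 nm, was measured in LYMP1-003 cells after 16 h compound treatment at 37 C. AC50 values came from Hill-modeled qHTS curves normalized to DMSO (0%) and 15 uM tetraoctylammonium bromide (100%).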
# [10] = Cell Viability - LYMP1-003 - Assay at 24 hr (AID 963); note: potency is the fitted concentration of half-maximal effect
# Procedure, shortened: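 CellTiter-Glo luminescence (intracellular ATP) read after 24 hr, 37 C compound exposure of 2500 LYMP1-003 human lymphoblastoid cells/well in complete medium; qHTS concentration series; AC50 via standard Hill equation.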
# [11] = Cell Viability - LYMP1-003 - Assay at 40 hr (AID 964); note: potency is the fitted concentration of half-maximal effect; nearly all actives have a fitted effect of over 60% in size
# Procedure, shortened: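 LYMP1-003 lymphoblastoid cells, 2500/well; 5 hr preincubation, 40 hr compound exposure, 37 C; CellTiter-Glo 30 min RT; luminescence; Hill-fit AC50. Positive control tetraoctylammonium bromide.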
# [12] = Cell Viability - LYMP2-004 (AID 966); note: potency is the fitted concentration of half-maximal effect; nearly all actives have a fitted effect of over 65% in size
# Procedure, shortened: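 Luminescent ATP read-out (CellTiter-Glo, 30 min RT) after 24 hr compound exposure at 37 C; 2500 lymphoblastoid cells/well, complete medium. Decrease in ATP = cytotoxicity; AC50 from standard Hill model.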
# [13] = Cell Viability - LYMP2-005 (AID 967); note: potency is the fitted concentration of half-maximal effect
# Procedure, shortened: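 Human lymphoblastoid LYMP2-005 cells, 2,500 per well in complete medium, rested 5 h at 37C then compound-treated 24 h at 37C. Intracellular ATP read by CellTiter-Glo luminescence after 30 min at room temperature; AC50 from Hill-equation fits of concentration-response data.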
# [14] = Cell Viability - LYMP2-013 (AID 970); note: potency is the fitted concentration of half-maximal effect; nearly all actives have a fitted effect of over 55% in size
# Procedure, shortened: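 CellTiter-Glo luminescence (cellular ATP) read after 30 min at RT. Cells: human lymphoblastoid line, 2500/well, 24 hr compound exposure at 37 C. Tetraoctylammonium bromide positive control; AC50 via standard Hill fit of qHTS titrations.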
# [15] = Cell Viability - LYMP2-017 (AID 972); note: potency is the fitted concentration of half-maximal effect; nearly all actives have a fitted effect of over 55% in size
# Procedure, shortened: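 Luminescent ATP read-out (CellTiter-Glo, 30 min RT) reports viable cell number. Cells: human lymphoblastoid line, 2500 per well, 5 hr preincubation, 24 hr compound exposure at 37 C. AC50 is derived from qHTS concentration-response data using the standard Hill model.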
# [16] = Cell Viability - LYMP2-019 (AID 973); note: potency is the fitted concentration of half-maximal effect; nearly all actives have a fitted effect of over 55% in size
# Procedure, shortened: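 qHTS, 1536-well; 2500 cells/well; 5 hr pre-incubation, 24 hr compound exposure, 37 C; CellTiter-Glo added, 30 min RT; luminescence read; AC50 via standard Hill equation.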
# [17] = Cell Viability - LYMP2-021 (AID 974);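 note: potency is the fitted concentration of half-maximal effect; compound exposure lasts 24 hours at 37 °C; nearly all actives have a fitted effect of over 55% in size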
# Procedure, shortened: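 ATP luminescence (CellTiter-Glo, 30 min RT) after 24 h compound exposure at 37 C; 2500 human lymphoblastoid cells/well, 5 h settle beforehand. Cytotoxicity = concentration-dependent ATP drop, AC50 by Hill fit.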
# [18] = Cell Viability - LYMP2-025 (AID 976); note: potency is the fitted concentration of half-maximal effect
# Procedure, shortened: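 CellTiter-Glo luminescence (cellular ATP) after 24 h compound exposure at 37 C; LYMP2-025 human lymphoblastoid cells, 2500/well, complete medium. Tetraoctylammonium bromide positive control. AC50 by Hill equation fit of qHTS concentration-response.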
# [19] = Cell Viability - LYMP2-002 (AID 977); note: potency is the fitted concentration of half-maximal effect
# Procedure, shortened: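 In this qHTS viability screen, 2500 human lymphoblastoid cells per well receive compound for 24 hr at 37 C, and luciferase-based ATP luminescence gives the viability signal. Tetraoctylammonium bromide serves as positive control.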
# [20] = Cell Viability - LYMP2-006 (AID 978); note: potency is the fitted concentration of half-maximal effect; nearly all actives have a fitted effect of over 60% in size
# Procedure, shortened: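 Human lymphoblastoid cells (LYMP2-006), 2500/well in complete medium, were treated with compound for 24 hr at 37 C. Cellular ATP was read by CellTiter-Glo luminescence after 30 min, and AC50 values came from Hill-equation fits of concentration-response data.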
# [21] = Cell Viability - LYMP2-007 (AID 979);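 note: potency is the fitted concentration of half-maximal effect; cells exposed to compound for 24 h before reading; nearly all actives have a fitted effect of over 60% in size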
# Procedure, shortened: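 qHTS cytotoxicity: 2500 cells/well, 5 hr 37 C settle, compound 24 hr 37 C, CellTiter-Glo 30 min RT, luminescence. Decrease in ATP = toxicity. AC50 by standard Hill equation; tetraoctylammonium bromide positive control.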
# [22] = Cell Viability - LYMP2-008 (AID 980)
# Procedure, shortened: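 Luminescent ATP read-out (CellTiter-Glo, 30 min RT) after 24 hr compound exposure at 37 C of human lymphoblastoid cells in complete medium. Decrease in ATP taken as cytotoxicity; AC50 derived by standard Hill fit of qHTS concentration-response data.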
# [23] = Cell Viability - LYMP2-010 (AID 981)
# Procedure, shortened: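 qHTS cytotoxicity, 1536-well: 2500 cells/well, 5 hr settle, 24 hr compound at 37 C, CellTiter-Glo 30 min RT, luminescence read. Decrease in ATP = toxicity; AC50 via standard Hill equation. Positive control tetraoctylammonium bromide.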
# [24] = Cell Viability - LYMP2-012 (AID 982)
# [25] = Cell Viability - LYMP2-016 (AID 984)
# Procedure, shortened: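 Human lymphoblastoid LYMP2-016 cells, 2500 per well, treated with compounds for 24 h at 37 C. Viability read as intracellular ATP by CellTiter-Glo luminescence after 30 min at room temperature; AC50 from Hill fits of concentration-response.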
# [26] = Cell Viability - LYMP2-020 (AID 986)
# Procedure, shortened: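 qHTS, 2500 cells/well; 5 hr then 24 hr compound exposure, 37 C; CellTiter-Glo luminescence after 30 min RT; ATP decrease taken as cytotoxicity; AC50 via Hill equation; tetraoctylammonium bromide positive control.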
# [27] = Cell Viability - LYMP2-026 (AID 989); note: potency is the fitted concentration of half-maximal effect; nearly all actives have a fitted effect of over 50% in size
# Procedure, shortened: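 qHTS cytotoxicity: 2500 cells/well, 5 hr 37 C, compound 24 hr 37 C, CellTiter-Glo 30 min RT, luminescence. Tetraoctylammonium bromide positive control. AC50 via standard Hill fit.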
# [28] = Cell Viability - LYMP1-002 - Assay at 40 hr (AID 994)
# Procedure, shortened: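 qHTS cytotoxicity; 2500 cells/well, 5 hr 37 C settle, compound 40 hr 37 C. CellTiter-Glo, 30 min RT, luminescence (ATP). Concentration-response, Hill fit → AC50. Pos. ctrl tetraoctylammonium bromide.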
# [29] = qHTS assay for small molecule antagonists of the retinoid-related orphan receptor gamma (ROR-gamma) signaling pathway - cell viability counter screen (AID 720652; active = well fitted curve in the direction sought with a large enough effect in the repeat runs; an effect the other way counts as inactive or inconclusive;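 note: potency is the fitted concentration of half-maximal effect; compound exposure lasted 16 hr before ATP read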)
# Procedure, shortened: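 CHO RORE-LUC/TET-ROR line, 1,000 cells/well, 37 C 5% CO2 5 hr; cpd or DMSO + doxycycline induction, 16 hr. CellTiter-Glo, 30 min RT, luminescence = ATP content.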
# [30] = qHTS assay for small molecule agonists of the antioxidant response element (ARE) signaling pathway measured by Nrf2-dependant transcriptional activity - cell viability counter screen (AID 720653; active = well fitted curve in the direction sought with a large enough effect in the repeat runs; an effect the other way counts as inactive or inconclusive; note: potency is the fitted concentration of half-maximal effect); settings: ARE-bla HepG2 viability, CellTiter-Glo ATP luminescence, 16 h; max response: active compounds read low
# Procedure, shortened: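 ARE-bla HepG2 cells (2,000/well) rested 5 hrs at 37C/5% CO2, then exposed to compounds in DMSO for 16 hrs. Viability was read in the same wells as intracellular ATP by luminescence, 30 min at room temperature after reagent addition.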
# [31] = target: Luciferin 4-monooxygenase (Photinus pyralis) (UniProt P08659); test: Biochemical firefly luciferase enzyme assay for NPC (AID 624030);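 note: purified P. pyralis luciferase at 10 nM with luciferin and ATP substrate; series mostly up to about 59 µM; 0% = DMSO and -100% = full luciferase inhibition by PTC124 control; nearly all actives have a fitted effect of over 70% in size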
# Procedure, shortened: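 Counter-screen for direct inhibition of the luciferase enzyme by approved-drug library compounds, run at 10 nM enzyme in 50 mM Tris acetate (final). Luminescence was read within 5 min of enzyme-buffer addition and normalized to PTC124 versus DMSO (0%).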
# [32] = S16 Schwann cell PMP22 intronic element firefly luciferase assay (AID 624032);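 note: series mostly up to about 58 µM; plate controls were DMSO for no effect and PTC124 positive control mean for full effect; nearly all actives have a fitted effect of over 30% in size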
# Procedure, shortened: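 Rat S16 Schwann cells stably carrying a PMP22 intronic element-driven Fluc reporter were seeded overnight, then exposed to compounds for 24 h at 37 °C. Luminescence was normalized to PTC124 (positive control) and DMSO (0% activity).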
# [33] = target: Nuclear receptor ROR-gamma (Homo sapiens) (UniProt P51449); test: qHTS assay for small molecule antagonists of the retinoid-related orphan receptor gamma (ROR-gamma) signaling pathway (AID 651802)
# Procedure, shortened: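 Luciferase read-out: ONE-Glo luminescence after 30 min at room temperature, following 16hr doxycycline induction at 37C, 5% CO2 of CHO cells with TET-inducible ROR and RORE-LUC reporter; decreased luminescence = reduced reporter activity.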
# Chain of Bile acid receptor (Homo sapiens) (Q96RI1 whole entry, looked up): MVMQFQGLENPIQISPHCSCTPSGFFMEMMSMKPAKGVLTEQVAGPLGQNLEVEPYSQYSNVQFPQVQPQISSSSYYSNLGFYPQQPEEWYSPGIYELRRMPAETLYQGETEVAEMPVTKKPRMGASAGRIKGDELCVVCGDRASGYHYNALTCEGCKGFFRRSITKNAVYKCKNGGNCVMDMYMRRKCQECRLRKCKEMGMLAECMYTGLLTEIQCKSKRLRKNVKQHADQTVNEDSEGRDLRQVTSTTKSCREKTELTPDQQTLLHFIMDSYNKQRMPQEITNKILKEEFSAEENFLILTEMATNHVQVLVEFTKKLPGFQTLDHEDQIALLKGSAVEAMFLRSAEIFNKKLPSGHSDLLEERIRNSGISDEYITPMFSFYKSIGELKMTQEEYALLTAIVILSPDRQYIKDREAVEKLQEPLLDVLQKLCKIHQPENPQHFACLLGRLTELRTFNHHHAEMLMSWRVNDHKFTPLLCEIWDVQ
# Chain of Peroxisome proliferator-activated receptor delta (Homo sapiens) (Q03181 whole entry, looked up): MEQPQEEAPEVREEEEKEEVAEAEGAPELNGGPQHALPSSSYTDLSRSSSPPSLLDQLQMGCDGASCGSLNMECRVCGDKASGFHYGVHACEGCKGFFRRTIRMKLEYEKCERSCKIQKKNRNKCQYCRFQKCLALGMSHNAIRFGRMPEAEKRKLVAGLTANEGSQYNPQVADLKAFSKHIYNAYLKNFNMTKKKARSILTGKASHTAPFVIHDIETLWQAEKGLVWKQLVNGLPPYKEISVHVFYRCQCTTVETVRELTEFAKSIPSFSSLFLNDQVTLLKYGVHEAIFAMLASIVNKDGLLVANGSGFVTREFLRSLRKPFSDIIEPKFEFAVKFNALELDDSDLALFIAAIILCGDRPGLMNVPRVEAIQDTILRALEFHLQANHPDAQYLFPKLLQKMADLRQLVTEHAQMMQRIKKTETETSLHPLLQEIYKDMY
# Chain of Cytochrome P450 3A4 (Homo sapiens) (P08684 whole entry, looked up): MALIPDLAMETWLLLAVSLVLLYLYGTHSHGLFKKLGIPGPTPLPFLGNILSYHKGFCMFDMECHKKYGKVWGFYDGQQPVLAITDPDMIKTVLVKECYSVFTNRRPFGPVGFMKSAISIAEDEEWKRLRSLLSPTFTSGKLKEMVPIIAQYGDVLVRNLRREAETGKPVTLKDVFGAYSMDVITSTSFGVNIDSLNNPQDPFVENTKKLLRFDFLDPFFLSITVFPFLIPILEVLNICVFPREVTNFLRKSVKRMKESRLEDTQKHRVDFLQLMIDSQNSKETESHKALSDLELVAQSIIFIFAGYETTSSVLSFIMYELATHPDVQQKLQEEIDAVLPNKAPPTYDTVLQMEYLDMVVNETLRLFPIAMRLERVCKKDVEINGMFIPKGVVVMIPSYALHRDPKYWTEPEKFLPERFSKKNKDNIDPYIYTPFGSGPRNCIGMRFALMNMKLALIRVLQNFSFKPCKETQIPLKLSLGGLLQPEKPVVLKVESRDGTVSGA
# Chain of Voltage-gated inwardly rectifying potassium channel KCNH2 (Homo sapiens) (Q12809 whole entry, looked up): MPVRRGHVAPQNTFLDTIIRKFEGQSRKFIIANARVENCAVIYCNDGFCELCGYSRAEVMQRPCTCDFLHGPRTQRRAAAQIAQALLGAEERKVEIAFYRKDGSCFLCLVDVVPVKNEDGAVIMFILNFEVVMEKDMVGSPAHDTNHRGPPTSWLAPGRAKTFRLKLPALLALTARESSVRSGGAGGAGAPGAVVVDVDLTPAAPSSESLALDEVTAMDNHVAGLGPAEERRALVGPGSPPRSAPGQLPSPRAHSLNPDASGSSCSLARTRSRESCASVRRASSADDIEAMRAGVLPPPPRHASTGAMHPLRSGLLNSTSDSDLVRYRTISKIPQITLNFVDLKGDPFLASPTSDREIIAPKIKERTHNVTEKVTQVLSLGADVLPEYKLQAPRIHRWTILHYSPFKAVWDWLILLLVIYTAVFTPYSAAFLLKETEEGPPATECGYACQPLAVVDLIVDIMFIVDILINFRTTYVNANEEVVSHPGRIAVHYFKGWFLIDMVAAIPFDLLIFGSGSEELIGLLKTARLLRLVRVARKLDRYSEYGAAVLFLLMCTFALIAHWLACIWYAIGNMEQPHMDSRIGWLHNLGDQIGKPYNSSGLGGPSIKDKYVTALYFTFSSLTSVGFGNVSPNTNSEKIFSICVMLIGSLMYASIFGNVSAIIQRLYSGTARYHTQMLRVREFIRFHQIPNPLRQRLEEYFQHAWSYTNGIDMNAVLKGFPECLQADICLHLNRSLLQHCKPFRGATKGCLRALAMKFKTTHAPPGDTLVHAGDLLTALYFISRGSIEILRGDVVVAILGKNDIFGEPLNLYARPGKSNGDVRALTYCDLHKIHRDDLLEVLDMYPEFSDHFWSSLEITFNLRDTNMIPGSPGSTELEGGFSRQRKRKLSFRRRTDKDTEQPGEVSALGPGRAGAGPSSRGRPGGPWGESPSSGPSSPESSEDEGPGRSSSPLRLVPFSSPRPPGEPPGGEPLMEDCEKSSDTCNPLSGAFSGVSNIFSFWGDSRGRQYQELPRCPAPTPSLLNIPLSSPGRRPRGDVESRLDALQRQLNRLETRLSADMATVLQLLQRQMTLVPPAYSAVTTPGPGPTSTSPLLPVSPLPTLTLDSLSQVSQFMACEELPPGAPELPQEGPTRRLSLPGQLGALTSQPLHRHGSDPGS
# Chain of Luciferin 4-monooxygenase (Photinus pyralis) (P08659 whole entry, looked up): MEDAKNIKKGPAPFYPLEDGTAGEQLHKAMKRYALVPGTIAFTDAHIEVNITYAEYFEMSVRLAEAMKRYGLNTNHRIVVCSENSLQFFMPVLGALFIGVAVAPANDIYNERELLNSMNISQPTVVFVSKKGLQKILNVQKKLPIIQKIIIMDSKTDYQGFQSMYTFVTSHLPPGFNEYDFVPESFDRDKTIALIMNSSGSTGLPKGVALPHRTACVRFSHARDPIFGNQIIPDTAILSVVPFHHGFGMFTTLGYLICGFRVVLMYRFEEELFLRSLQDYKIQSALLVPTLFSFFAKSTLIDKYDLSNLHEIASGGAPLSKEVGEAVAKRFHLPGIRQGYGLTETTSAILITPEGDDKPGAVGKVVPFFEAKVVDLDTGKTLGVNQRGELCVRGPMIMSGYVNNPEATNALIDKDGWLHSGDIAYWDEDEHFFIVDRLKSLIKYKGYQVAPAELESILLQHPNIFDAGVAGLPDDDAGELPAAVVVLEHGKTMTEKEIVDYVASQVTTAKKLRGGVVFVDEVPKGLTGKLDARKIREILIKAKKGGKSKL
# Chain of Nuclear receptor ROR-gamma (Homo sapiens) (P51449 whole entry, looked up): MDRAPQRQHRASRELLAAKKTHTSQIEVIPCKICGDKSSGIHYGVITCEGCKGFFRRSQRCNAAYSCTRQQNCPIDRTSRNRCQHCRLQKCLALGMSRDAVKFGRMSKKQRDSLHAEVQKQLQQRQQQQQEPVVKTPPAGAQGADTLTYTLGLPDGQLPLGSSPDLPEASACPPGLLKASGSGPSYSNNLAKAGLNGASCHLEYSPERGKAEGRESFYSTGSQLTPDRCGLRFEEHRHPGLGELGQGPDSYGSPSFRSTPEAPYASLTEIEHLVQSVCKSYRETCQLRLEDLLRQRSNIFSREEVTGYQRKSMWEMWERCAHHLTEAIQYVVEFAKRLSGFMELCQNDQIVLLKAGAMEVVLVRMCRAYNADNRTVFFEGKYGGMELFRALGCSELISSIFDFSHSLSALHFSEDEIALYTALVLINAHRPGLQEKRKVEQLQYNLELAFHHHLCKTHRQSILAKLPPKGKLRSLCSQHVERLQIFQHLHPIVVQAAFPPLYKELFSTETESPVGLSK
compound,measurement,setting,value
Cc1ccc2ccc3cccc4ccc1c2c34,Potency,[1],25.1 µM (active)
same,Potency,[2],inactive
same,activation,[3],-4.07%
same,outcome,[4],inactive
same,Potency,[5],inactive
CC/C(=C(\c1ccccc1)c1ccc(OCCN(C)C)cc1)c1ccc(O)cc1,Potency,[2],inactive
same,Potency,[6],50.1 µM (active)
same,Potency,[7],50.1 µM (active)
same,Potency,[8],31.6 µM (active)
same,Potency,[9],50.1 µM (active)
same,Potency,[10],50.1 µM (active)
same,Potency,[11],50.1 µM (active)
same,Potency,[12],50.1 µM (active)
same,Potency,[13],50.1 µM (active)
same,Potency,[14],50.1 µM (active)
same,Potency,[15],39.8 µM (active)
same,Potency,[16],50.1 µM (active)
same,Potency,[17],50.1 µM (active)
same,Potency,[18],50.1 µM (active)
same,Potency,[19],50.1 µM (active)
same,Potency,[20],39.8 µM (active)
same,Potency,[21],50.1 µM (active)
same,Potency,[22],50.1 µM (active)
same,Potency,[23],50.1 µM (active)
same,Potency,[24],50.1 µM (active)
same,Potency,[25],50.1 µM (active)
same,Potency,[26],50.1 µM (active)
same,Potency,[27],39.8 µM (active)
same,Potency,[28],50.1 µM (active)
same,activation,[3],1.2%
same,Potency,[29],75 µM (active)
same,Potency,[30],70.8 µM (active)
ClC(Cl)Cl,activation,[3],0.676%
same,outcome,[4],inactive
same,Potency,[31],inactive
CN(C)CCCCCCN(C)C,activation,[3],-2.62%
same,outcome,[4],inactive
same,Potency,[5],inactive
same,Potency,[32],inactive
same,Potency,[33],inactive
